# Compounds with a hit are over-represented: about 3.3% of the library has one in this group of screens.
# WT yeast gro inh: growth inhibition of WT strain, primary screen, mitochondrial fusion inhibitor project, WT and mutant strains, chemical genetic. mitochondrial fusion phenotypic screen. inhibition, % at 10 µM. actives 2.1% (n = 190,000). AID 1362, 2008; in the data active means inhibition above about 58%; tested in S. cerevisiae
# Arbovirus anti: antivirals against arbovirus infection, primary screen, cell-based, full library, 10K replicate subset; actives 0.37% (n = 200,000); inhibition, % at 10 µM; arbovirus infection cell-based antiviral screen; in the data active means inhibition above about 30%
# ROMK primary: ROMK potassium channel modulators, primary screen, cell-based, thallium flux, MLSMR library; ATP-sensitive inward rectifier potassium channel 1 (Homo sapiens), P48048; Tet-inducible ROMK, thallium flux fluorescence; actives lie on both sides; B-score at 10 µM; actives 2% (n = 130,000);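 active means signal ratio slope over the read window, or its plate-corrected B-score, at least 3 SD from the plate mean, either direction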;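 further: B-score of the F/F0 ratio slope over 7 to 12 s after thallium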
# PERK inhibitor: block of dimerizer-induced PERK translation repression, primary screen, PERK inhibitor project, CHO PERK-DD cells, SEAP luminescence, HTS; Eukaryotic translation initiation factor 2-alpha kinase 3 (Homo sapiens), Q9NZJ5; CHO PERK-DD fusion, SEAP luminescence translation reporter; inhibition, % at 5.6 µM; actives 0.17% (n = 220,000); AID 1416, 2008;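 active means inhibition above the mean inhibition of all tested compounds plus 3 SD, set separately per screening campaign, cut at about 2.9% in these data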;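 further: PERK kinase domain activated by AP20187 dimerizer at 100 nM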
# Target sequence (Q9NZJ5 whole entry, looked up, the tested form may be a part): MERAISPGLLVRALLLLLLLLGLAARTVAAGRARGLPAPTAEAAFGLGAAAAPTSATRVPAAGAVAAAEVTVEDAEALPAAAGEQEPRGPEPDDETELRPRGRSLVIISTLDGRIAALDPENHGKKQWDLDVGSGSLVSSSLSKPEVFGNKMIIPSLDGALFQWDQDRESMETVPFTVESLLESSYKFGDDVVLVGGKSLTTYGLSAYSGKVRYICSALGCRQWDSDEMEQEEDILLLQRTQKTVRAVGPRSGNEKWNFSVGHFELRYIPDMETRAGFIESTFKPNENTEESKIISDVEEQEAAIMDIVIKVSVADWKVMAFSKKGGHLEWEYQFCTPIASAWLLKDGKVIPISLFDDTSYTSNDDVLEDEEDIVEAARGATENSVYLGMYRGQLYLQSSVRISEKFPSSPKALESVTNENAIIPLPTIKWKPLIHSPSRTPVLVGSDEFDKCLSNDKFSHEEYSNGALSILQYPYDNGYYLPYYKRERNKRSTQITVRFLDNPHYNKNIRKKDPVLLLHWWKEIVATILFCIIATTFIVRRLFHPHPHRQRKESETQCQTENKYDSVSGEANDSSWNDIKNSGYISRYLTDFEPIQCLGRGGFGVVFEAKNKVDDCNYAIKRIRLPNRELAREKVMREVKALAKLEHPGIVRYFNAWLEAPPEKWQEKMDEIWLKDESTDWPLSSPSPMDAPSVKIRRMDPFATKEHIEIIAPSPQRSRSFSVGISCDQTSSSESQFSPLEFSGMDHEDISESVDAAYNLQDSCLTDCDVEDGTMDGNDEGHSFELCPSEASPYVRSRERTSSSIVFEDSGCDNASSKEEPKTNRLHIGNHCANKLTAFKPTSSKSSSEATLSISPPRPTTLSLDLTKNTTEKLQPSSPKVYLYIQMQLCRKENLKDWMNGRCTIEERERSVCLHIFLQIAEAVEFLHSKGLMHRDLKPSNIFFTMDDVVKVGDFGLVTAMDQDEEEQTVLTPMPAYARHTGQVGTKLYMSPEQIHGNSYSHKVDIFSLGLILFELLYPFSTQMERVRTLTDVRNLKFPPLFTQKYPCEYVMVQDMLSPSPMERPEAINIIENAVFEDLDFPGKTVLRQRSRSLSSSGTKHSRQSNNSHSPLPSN
# ROMK retest: ROMK channel modulator hit retest, confirmation, cell-based, thallium flux, duplicate, resupplied hits. normalized thallium flux (F/F0 slope) at 10 µM. actives 54% (n = 3,000). fluorescence ratio; active compounds read low. AID 1917, 2009. shares compounds with ROMK primary;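 active means Flux at 10 µM at least 3 SD below or above vehicle control mean in one or both replicates; inconclusive means no clear call, values can overlap the other calls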
# Numbers stand for hits; n = inactive; u = inconclusive; x = not tested or not shown.
SMILES,WT yeast gro inh,Arbovirus anti,ROMK primary,PERK inhibitor,ROMK retest
O=C1CC(c2ccc(Cl)c(Cl)c2)CC(O)=C1C=NCCN1CCNCC1 (stereo not drawn),n,n,x,n,0.057
Cc1ccc(C)c(N2CCN(S(=O)(=O)c3ccc4[nH]c(=O)c(=O)[nH]c4c3)CC2)c1,n,n,3.9,n,u
O=C(NC12CC3CC(CC(C3)C1)C2)c1ccc(N2CCNCC2)c([N+](=O)[O-])c1,x,x,x,n,x
COc1ccc(C2=CSC3=C(C(=O)c4cccc(S(=O)(=O)N(C)C)c4)CCN23)cc1,n,n,n,n,x
CCOC(=O)CCNC(=O)c1ccccc1Br,n,n,x,n,n
CCSc1nnc(NS(=O)(=O)c2ccc(C)cc2)s1,n,n,n,n,x
CCOC(=O)/C(=C/c1c(C)n(C)c2ccc([N+](=O)[O-])cc12)C(C)=O,n,n,-4.2,n,0.046
Oc1ccc(Cl)cc1-c1cc(-c2ccccc2Cl)[nH]n1,n,n,n,n,x
N#C/C(=C/c1ccc(N2CCOCC2)o1)c1ccc(Cl)cc1,n,n,x,n,0.051
Cc1ccc2c(C(=O)N3CCN(c4ccccc4)CC3)cc(-c3cccnc3)nc2c1C,73,n,1.9,n,n
CCOC(=O)C1=NN(c2ccccc2)C2C(=O)N(c3ccccc3OC)C(=O)C12 (stereo not drawn),x,x,x,n,x
CCc1ccc(-c2nc(CSCC(=O)N3CCN(c4ncccn4)CC3)c(C)o2)cc1,n,n,x,n,0.064
Cc1[nH]c2ccccc2c1CN1CCN(c2ccccn2)CC1,x,x,-3.7,n,0.065
O=C1C2CCCN2C(c2ccccc2F)N1c1ccc(Cl)cc1 (stereo not drawn),n,n,1.5,n,n
Cc1cc(-c2nn(-c3ccccc3F)cc2CNCCc2cnc[nH]2)c(C)s1,n,n,n,n,x
O=C1/C(=C/c2ccc(N3CCOCC3)o2)SC(=Nc2ccccc2)N1CCc1c[nH]c2ccccc12,n,n,x,n,0.059
CNC(=O)c1nnsc1S(=O)(=O)c1ccc(Cl)cc1,69,n,-5.6,n,0.053
O=C1C(Br)=Cc2cccc3cccc1c23,x,x,x,n,0.049
CCOC(=O)C1CCCN(C(=O)CN2C(=O)c3ccccc3C2=O)C1 (stereo not drawn),n,n,n,n,x
COc1ccc(S(=O)(=O)N[C@H](C(=O)O)C(C)C)cc1,n,n,n,n,x
O=C(O)C1CCCCC1C(=O)Nc1ccc(F)c(F)c1 (stereo not drawn),n,n,x,n,x
CCOC(=O)c1ccc2nc(NC(=O)c3cccs3)sc2c1,n,n,x,n,n
COc1ccccc1C(C)NCC(=O)Nc1c(F)cccc1F (stereo not drawn),n,n,n,n,x
CC1(C)CC(=O)C2=C(C1)N(CCN1CCOCC1)C1=C(C(=O)CC(C)(C)C1)C2c1cccc(Cl)c1,n,n,-2.96,n,0.0524
CCCOC(=O)c1cc(-c2ccc(C=O)o2)ccc1Cl,n,n,x,n,0.1
SMILES,WT yeast gro inh,Arbovirus anti,ROMK primary,PERK inhibitor,ROMK retest
COCCn1nnnc1C(c1cc(OC)ccc1OC)N1CCc2ccccc2C1 (stereo not drawn),n,n,-2.1,n,n
O=C(NC(NC(=S)N1CCOCC1)C(Cl)(Cl)Cl)c1cccc2ccccc12 (stereo not drawn),n,n,n,n,x
O=C(/C=N/O)Nc1ccc2sc3ccccc3c2c1,x,x,-2.8,n,0.064
Oc1ccc(/C=N/N2CCN(C3c4ccccc4-c4ccccc43)CC2)cc1,x,x,x,n,x
Cc1ccc(-n2[nH]c(C)c(C=Nc3ccc4[nH]c(=O)[nH]c4c3)c2=O)cc1,n,n,x,n,x
COc1ccc(CN(C)Cc2cc(=O)n3ccsc3n2)c(OC)c1OC,n,n,n,n,x
CCn1cc(C(=O)NCC(=O)OC)c2cc(OC)c(OC)cc2c1=O,n,n,x,n,x
COc1ccc(CC(=O)NNC(=O)COc2ccc(Br)cc2C)cc1OC,n,n,n,n,x
Cn1c(C(=O)NCCN2CCOCC2)cc2c(=O)n(C)c3ccccc3c21,n,n,x,n,x
O=[N+]([O-])c1ccc(OCCN2CCNCC2)cc1,n,n,n,n,x
Cc1nn(CC(O)COc2ccc3c(c2)CCC3)c(C)c1C (stereo not drawn),n,n,-3.7,n,0.066
CCCNC(=S)NC1CC2CCC(C1)N2Cc1ccccc1 (stereo not drawn),x,n,x,n,x
N/C(=N\OC(=O)c1cnn(-c2ccccc2)c1C(F)(F)F)c1ccc(C(F)(F)F)cc1,x,x,x,n,x
CN(C)CCN(C(=O)c1ccc2c(c1)OCCO2)c1nc2ccc(Cl)cc2s1,n,n,n,n,x
COC(=O)[C@H]1[C@H]2C[C@@H]3c4[nH]c5cc(OC)ccc5c4CCN3C[C@H]2C[C@@H](OC(=O)c2ccc(N)cc2)[C@@H]1OC,x,x,x,n,x
CCCOc1ccc(/C=N\NC(=O)CCc2n[nH]c(=O)[nH]c2=O)cc1OC,n,n,3.38,n,n
COc1ccc(Cc2nnc3n2N=C(c2cc4ccccc4o2)CS3)cc1OC,x,x,x,n,x
CCOC(=O)C1=C(N)OC(CCl)=C(C#N)C1c1ccsc1 (stereo not drawn),n,n,-3.5,n,0.06
CCn1cc(C(=O)NCc2ccc(C)o2)c2cc(OC)c(OC)cc2c1=O,n,n,x,n,u
CC(=O)Nc1cccc2c1C(=O)N(c1ccc(C)cc1)C2=O,n,n,-2.7,n,n
CN(C)C=NC(=O)c1cc(C(=O)c2ccc(Cl)cc2Cl)c[nH]1,n,n,n,n,x
CN(c1ccccc1)S(=O)(=O)c1cccc(NC(=O)c2cncc(Br)c2)c1,x,x,x,n,x
CC(CSc1nc2ccccc2s1)Cn1c(N2CCCC2)nc2c1c(=O)[nH]c(=O)n2C (stereo not drawn),n,n,-3.07,n,0.0599
Cc1nc(Nc2nc3ccccc3o2)nc2c1CCC2,n,n,x,n,x
CC1=Nc2cc(C(=O)NCCCOC(C)C)ccc2Sc2ccccc21,n,n,2.9,n,n
SMILES,WT yeast gro inh,Arbovirus anti,ROMK primary,PERK inhibitor,ROMK retest
C=C(c1ccc(O)cc1)c1ccc(O)cc1,n,n,x,n,x
CCCCN(CCCC)C(=S)N/N=C/c1c(C)[nH]n(-c2ccccc2)c1=O,n,n,x,n,x
Cc1cn2c(N)c(C=C3C=C(Cl)C(=O)C(Cl)=C3)c(=O)nc2s1,n,n,-6.1,n,0.025
Cc1cc2c(cc1S(=O)(=O)N(C)c1ccccc1)NC(=O)CO2,n,n,-5,n,0.053
COc1cccc(/C=N\NC(=O)Cn2nnc3ccccc32)c1O,n,n,n,n,x
CC(c1ccccc1)C(Cc1nc2ccccc2[nH]1)c1nc2ccccc2[nH]1 (stereo not drawn),n,n,n,n,x
S=C(NC1CC1)NC1CCCc2ccccc21 (stereo not drawn),n,n,n,n,x
O=C(CC1(O)C(=O)Nc2ccccc21)c1ccccc1O (stereo not drawn),n,n,x,n,x
O=C(N/N=C/c1cn(-c2cccs2)nc1-c1ccccc1)c1ccc(O)cc1,n,n,-3.5,n,0.059
O=[N+]([O-])/C=C1/CCCCCN1,n,n,n,n,x

# Screening results from PubChem BioAssay.
